Experiments:
Assay in all cases: DAPPL (digital affinity profiling via proximity ligation, sequencing); 10 mM Tris-HCl pH 7.5, 50 mM NaCl, 1 mM DTT, 4% glycerol, room temperature, 30 min; GST-TFs on glutathione beads, 16-mer random dsDNA library, 0.1% formaldehyde crosslink after washing; high values mean tight binding
[1] = target: T1, FEV (Homo sapiens, UniProt Q99581 1-238); details: protein: recombinant; tags: N-terminal GST; dsDNA, one strand shown
T1 sequence: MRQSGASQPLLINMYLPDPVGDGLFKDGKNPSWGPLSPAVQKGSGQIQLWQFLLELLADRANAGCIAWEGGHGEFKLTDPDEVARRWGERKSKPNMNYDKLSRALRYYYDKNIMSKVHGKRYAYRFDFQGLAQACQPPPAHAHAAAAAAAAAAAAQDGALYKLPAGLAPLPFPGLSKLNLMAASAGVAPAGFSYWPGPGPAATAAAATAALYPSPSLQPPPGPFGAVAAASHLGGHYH
Summary of the method: (§1)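 The binding signal reported is, for every hexamer, its read frequency for a factor over its read frequency for the tag-only sample. Reads came from pools of yeast-expressed, GST-fused human transcription factors on glutathione beads, barcoded with DNA and mixed with that sample, which were incubated with 200 nmole of a random double-stranded 16-mer DNA library in Tris/NaCl/DTT/glycerol buffer at room temperature for 30 min. After washing, the pools were crosslinked with 0.1% formaldehyde, proximity-ligated with BsaI/T4 ligase for 1 h at 37 °C, PCR-amplified and sequenced on an Illumina NextSeq500.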

[2] = target: ETV5 (Homo sapiens, UniProt P41161 1-510); details: protein: recombinant; tags: N-terminal GST; dsDNA, one strand shown
Summary of the method: as §1

[3] = target: HSF1 (Homo sapiens, UniProt Q00613 1-529); details: protein: recombinant; tags: N-terminal GST; chain copies: 3; dsDNA, one strand shown
Summary of the method: as §1

[4] = target: T2, SPIC (Homo sapiens, UniProt Q8N5J4 1-248); details: protein: recombinant; tags: N-terminal GST; dsDNA, one strand shown
T2 sequence: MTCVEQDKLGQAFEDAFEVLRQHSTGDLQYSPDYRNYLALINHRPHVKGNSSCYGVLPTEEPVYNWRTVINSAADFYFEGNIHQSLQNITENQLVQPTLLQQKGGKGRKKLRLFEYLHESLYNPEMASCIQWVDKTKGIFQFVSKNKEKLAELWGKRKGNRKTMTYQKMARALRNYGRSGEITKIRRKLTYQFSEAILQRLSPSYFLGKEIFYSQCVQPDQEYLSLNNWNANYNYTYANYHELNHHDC
Summary of the method: as §1

[5] = target: ELF4 (Homo sapiens, UniProt Q99607 1-663); details: protein: recombinant; tags: N-terminal GST; dsDNA, one strand shown
Summary of the method: as §1

[6] = target: T3, ELK4 (Homo sapiens, UniProt P28324-2 1-405); details: protein: recombinant; tags: N-terminal GST; dsDNA, one strand shown
T3 sequence: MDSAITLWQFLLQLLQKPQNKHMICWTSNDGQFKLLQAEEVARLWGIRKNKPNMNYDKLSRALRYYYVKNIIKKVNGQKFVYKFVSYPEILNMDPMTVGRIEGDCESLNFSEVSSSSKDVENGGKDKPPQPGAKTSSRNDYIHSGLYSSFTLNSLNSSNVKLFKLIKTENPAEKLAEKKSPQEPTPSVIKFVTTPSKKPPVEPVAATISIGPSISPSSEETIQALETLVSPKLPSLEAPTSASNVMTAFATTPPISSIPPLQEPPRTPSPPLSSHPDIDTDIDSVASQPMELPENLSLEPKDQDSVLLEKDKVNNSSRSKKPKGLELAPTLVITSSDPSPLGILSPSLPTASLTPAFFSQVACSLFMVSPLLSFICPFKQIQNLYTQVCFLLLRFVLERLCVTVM
Summary of the method: as §1

[7] = target: T4, ETV2 (Homo sapiens, UniProt O00321 1-342); details: protein: recombinant; tags: N-terminal GST; dsDNA, one strand shown
T4 sequence: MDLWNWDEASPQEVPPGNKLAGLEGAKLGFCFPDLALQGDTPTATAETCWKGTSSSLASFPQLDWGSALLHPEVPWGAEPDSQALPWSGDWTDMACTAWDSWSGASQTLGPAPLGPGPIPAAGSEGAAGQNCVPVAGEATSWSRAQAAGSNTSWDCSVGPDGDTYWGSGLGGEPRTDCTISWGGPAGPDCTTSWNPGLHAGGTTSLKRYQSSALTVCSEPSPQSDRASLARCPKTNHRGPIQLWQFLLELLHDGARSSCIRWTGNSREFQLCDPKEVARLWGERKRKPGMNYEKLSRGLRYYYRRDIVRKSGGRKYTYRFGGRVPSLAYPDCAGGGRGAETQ
Summary of the method: as §1

[8] = target: T5, ELF3 (Homo sapiens, UniProt P78545 1-371); details: protein: recombinant; tags: N-terminal GST; dsDNA, one strand shown
T5 sequence: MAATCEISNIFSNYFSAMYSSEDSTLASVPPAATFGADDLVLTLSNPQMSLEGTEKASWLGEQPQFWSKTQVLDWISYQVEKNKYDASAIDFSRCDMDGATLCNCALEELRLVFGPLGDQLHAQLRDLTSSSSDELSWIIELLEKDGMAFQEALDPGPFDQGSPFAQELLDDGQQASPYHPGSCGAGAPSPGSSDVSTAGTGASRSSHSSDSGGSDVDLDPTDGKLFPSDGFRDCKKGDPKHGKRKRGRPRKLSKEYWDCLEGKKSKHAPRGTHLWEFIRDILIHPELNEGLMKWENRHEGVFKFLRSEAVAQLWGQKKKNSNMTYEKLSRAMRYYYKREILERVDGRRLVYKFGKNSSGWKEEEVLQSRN
Summary of the method: as §1

[9] = target: CRX (Homo sapiens, UniProt O43186 1-299); details: protein: recombinant; tags: N-terminal GST; dsDNA, one strand shown
Summary of the method: as §1

[10] = target: ETV1 (Homo sapiens, UniProt P50549 1-477); details: protein: recombinant; tags: N-terminal GST; dsDNA, one strand shown
Summary of the method: as §1

[11] = target: T6, ERF (Homo sapiens, UniProt P50548 1-548); details: protein: recombinant; tags: N-terminal GST; dsDNA, one strand shown
T6 sequence: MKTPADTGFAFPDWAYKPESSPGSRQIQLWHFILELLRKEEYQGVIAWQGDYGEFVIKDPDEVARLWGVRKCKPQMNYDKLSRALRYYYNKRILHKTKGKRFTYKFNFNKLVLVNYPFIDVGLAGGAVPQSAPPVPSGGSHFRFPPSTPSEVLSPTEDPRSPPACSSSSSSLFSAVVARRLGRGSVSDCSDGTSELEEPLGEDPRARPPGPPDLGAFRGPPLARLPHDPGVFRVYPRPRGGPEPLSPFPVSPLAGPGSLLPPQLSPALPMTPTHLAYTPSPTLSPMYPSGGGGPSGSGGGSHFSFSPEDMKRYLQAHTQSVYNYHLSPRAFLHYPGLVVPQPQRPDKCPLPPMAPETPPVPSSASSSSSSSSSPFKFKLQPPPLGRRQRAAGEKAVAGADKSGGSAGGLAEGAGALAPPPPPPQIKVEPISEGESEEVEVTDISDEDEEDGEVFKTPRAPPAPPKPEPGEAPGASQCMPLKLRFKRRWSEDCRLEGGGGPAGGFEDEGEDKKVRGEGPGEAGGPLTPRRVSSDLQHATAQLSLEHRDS
Summary of the method: as §1

[12] = target: T7, ETV3L (Homo sapiens, UniProt Q6ZN32 1-361); details: protein: recombinant; tags: N-terminal GST; dsDNA, one strand shown
T7 sequence: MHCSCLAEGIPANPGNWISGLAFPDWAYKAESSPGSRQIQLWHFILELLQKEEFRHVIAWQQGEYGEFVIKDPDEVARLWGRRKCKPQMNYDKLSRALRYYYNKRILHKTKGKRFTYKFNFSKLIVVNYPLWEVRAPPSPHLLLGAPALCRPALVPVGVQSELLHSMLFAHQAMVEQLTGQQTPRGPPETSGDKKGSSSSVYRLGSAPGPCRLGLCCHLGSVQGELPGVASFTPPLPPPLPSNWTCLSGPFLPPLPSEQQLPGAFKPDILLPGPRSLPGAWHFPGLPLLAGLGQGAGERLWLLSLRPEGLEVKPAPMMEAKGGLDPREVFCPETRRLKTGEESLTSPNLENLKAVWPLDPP
Summary of the method: as §1

[13] = target: T8, ETS2 (Homo sapiens, UniProt P15036 1-469); details: protein: recombinant; tags: N-terminal GST; dsDNA, one strand shown
T8 sequence: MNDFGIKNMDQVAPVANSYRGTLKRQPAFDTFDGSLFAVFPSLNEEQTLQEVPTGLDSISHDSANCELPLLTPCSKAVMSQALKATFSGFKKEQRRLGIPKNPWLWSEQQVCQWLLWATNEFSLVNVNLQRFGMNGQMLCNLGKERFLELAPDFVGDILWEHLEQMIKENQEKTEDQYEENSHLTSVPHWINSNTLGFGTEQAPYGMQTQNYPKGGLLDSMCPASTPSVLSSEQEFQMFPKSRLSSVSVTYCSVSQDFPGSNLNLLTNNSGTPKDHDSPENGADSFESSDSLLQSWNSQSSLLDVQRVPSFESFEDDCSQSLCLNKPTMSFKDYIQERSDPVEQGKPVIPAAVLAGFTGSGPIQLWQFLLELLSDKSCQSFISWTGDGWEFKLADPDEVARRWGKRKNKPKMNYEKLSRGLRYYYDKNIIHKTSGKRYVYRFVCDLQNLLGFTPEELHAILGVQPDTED
Summary of the method: as §1

[14] = target: T9, SPDEF (Homo sapiens, UniProt O95238 1-335); details: protein: recombinant; tags: N-terminal GST; dsDNA, one strand shown
T9 sequence: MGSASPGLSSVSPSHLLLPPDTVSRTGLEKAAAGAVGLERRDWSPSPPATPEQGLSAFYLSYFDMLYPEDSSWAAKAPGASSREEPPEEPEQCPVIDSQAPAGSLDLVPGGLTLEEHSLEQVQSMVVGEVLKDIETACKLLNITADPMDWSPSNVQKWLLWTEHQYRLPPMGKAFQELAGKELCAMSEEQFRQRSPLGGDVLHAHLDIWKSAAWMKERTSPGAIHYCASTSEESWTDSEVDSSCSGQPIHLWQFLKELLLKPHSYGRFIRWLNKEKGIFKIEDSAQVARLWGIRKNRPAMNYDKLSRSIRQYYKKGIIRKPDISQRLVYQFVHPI
Summary of the method: as §1

[15] = target: T10, ETV7 (Homo sapiens, UniProt Q9Y603 1-341); details: protein: recombinant; tags: N-terminal GST; dsDNA, one strand shown
T10 sequence: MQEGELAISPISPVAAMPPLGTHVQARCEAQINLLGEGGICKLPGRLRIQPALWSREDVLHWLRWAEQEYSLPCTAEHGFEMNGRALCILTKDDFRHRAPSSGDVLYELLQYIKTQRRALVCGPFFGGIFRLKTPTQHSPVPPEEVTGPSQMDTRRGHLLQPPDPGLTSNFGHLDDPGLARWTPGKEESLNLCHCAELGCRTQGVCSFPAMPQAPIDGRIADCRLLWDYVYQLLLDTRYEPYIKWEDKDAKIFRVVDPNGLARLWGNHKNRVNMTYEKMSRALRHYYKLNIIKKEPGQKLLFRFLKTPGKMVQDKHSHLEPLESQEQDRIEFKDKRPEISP
Summary of the method: as §1

[16] = target: T11, ELF5 (Homo sapiens, UniProt Q9UKW6-2 1-255); details: protein: recombinant; tags: N-terminal GST; dsDNA, one strand shown
T11 sequence: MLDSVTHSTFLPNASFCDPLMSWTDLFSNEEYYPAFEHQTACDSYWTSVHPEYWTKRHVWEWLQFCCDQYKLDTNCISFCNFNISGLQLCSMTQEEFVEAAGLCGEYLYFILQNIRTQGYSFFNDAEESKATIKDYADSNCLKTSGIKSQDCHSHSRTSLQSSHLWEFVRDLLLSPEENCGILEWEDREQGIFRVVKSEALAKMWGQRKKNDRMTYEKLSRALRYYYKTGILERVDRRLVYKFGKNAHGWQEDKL
Summary of the method: as §1

[17] = target: T12, ETV3 (Homo sapiens, UniProt P41162-2 1-143); details: protein: recombinant; tags: N-terminal GST; dsDNA, one strand shown
T12 sequence: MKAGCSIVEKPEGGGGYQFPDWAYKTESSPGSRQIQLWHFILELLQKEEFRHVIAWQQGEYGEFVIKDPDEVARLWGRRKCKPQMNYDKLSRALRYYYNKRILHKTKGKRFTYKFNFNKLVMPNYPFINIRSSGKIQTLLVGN
Summary of the method: as §1

[18] = target: ETV6 (Homo sapiens, UniProt P41212 1-452); details: protein: recombinant; tags: N-terminal GST; dsDNA, one strand shown
Summary of the method: as §1

Chain of ELF4 (Q99607 whole entry): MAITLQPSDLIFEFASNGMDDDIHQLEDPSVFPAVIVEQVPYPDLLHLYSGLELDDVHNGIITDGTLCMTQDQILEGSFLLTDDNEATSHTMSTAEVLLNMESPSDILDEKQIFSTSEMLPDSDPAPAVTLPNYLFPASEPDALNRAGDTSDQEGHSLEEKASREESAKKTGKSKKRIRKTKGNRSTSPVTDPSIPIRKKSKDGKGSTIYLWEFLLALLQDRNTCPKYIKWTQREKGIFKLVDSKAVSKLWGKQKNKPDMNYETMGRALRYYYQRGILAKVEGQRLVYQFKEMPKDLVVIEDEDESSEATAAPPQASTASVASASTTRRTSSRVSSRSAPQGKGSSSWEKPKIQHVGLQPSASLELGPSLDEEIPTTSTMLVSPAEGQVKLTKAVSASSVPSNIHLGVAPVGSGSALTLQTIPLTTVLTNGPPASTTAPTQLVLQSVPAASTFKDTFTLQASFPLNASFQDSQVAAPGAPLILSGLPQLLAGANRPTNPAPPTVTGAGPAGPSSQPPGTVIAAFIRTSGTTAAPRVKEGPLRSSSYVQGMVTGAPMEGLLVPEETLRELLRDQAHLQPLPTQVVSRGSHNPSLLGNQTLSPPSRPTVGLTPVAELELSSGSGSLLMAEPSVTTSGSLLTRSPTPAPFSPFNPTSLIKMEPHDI
Chain of ETV1 (P50549 whole entry): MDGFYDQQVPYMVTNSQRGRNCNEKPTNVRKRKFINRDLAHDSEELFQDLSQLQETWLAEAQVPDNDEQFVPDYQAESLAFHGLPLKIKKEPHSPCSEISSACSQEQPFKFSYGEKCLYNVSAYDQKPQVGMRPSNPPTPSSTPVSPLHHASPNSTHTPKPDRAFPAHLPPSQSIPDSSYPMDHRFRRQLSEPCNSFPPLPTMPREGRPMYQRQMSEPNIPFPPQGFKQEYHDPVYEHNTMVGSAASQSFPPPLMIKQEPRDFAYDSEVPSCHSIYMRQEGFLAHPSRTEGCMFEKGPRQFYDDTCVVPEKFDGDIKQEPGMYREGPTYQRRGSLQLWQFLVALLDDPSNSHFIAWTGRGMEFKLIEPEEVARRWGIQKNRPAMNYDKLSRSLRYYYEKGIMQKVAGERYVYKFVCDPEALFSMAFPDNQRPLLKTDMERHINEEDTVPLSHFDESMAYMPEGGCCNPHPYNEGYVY
Chain of CRX (O43186 whole entry): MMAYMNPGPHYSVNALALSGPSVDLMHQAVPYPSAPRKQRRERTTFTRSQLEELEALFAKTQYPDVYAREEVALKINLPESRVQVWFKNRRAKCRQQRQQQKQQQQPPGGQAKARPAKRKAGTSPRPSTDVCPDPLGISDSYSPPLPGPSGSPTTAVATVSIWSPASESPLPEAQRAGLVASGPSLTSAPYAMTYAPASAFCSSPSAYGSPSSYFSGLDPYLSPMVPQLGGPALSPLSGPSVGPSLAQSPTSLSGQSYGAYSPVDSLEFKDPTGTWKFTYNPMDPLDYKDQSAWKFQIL
Chain of ETV6 (P41212 whole entry): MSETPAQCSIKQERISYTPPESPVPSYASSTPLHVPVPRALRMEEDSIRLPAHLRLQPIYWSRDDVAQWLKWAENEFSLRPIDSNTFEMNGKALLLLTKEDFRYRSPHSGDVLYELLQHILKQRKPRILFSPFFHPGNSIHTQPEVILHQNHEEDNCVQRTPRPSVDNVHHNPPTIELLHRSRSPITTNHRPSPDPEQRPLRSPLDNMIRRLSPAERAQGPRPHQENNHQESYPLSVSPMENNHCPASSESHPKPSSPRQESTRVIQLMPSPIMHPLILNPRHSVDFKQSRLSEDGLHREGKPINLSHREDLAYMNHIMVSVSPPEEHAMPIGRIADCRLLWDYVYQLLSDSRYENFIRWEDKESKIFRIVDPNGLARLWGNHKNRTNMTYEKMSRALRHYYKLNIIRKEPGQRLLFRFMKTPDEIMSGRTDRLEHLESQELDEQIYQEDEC
Chain of HSF1 (Q00613 whole entry): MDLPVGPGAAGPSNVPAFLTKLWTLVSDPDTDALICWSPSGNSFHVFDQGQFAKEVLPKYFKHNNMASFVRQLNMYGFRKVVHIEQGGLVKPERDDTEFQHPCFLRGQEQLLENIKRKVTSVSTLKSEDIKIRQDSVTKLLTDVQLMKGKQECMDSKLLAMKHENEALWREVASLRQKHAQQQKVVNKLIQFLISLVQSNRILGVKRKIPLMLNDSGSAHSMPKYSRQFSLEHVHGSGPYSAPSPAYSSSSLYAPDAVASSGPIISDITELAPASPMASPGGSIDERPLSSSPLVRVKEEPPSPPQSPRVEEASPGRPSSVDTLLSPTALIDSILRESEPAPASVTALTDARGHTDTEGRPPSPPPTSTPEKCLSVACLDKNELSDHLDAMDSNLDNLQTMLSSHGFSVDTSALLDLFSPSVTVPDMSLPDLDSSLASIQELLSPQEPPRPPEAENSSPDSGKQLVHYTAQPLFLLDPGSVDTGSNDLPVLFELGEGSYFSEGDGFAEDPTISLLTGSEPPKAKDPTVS
Chain of ETV5 (P41161 whole entry): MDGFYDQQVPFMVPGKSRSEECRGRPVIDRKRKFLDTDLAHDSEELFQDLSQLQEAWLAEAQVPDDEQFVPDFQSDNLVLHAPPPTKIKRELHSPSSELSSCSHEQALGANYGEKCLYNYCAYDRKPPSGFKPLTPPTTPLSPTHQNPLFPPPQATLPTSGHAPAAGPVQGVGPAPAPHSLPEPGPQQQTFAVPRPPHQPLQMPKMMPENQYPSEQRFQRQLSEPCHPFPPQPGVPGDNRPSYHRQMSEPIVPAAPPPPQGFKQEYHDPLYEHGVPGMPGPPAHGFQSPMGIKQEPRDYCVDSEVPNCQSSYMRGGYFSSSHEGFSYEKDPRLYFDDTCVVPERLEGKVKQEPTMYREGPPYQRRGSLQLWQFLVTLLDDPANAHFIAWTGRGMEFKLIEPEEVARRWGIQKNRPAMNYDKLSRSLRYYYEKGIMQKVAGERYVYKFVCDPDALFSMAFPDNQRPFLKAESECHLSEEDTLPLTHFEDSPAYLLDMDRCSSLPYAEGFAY

Sequence	binding signal [1]	binding signal [2]	binding signal [3]	binding signal [4]	binding signal [5]	binding signal [6]	binding signal [7]	binding signal [8]	binding signal [9]	binding signal [10]	binding signal [11]	binding signal [12]	binding signal [13]	binding signal [14]	binding signal [15]	binding signal [16]	binding signal [17]	binding signal [18]
TTGTAC	1.52 fold enrichment (6-mer frequency, TF over GST control)	1.48 fold enrichment (6-mer frequency, TF over GST control)	1.24 fold enrichment (6-mer frequency, TF over GST control)	1.46 fold enrichment (6-mer frequency, TF over GST control)	1.47 fold enrichment (6-mer frequency, TF over GST control)	1.55 fold enrichment (6-mer frequency, TF over GST control)	1.48 fold enrichment (6-mer frequency, TF over GST control)	1.39 fold enrichment (6-mer frequency, TF over GST control)	1.2 fold enrichment (6-mer frequency, TF over GST control)	1.24 fold enrichment (6-mer frequency, TF over GST control)	1.31 fold enrichment (6-mer frequency, TF over GST control)	1.41 fold enrichment (6-mer frequency, TF over GST control)	1.34 fold enrichment (6-mer frequency, TF over GST control)	1.54 fold enrichment (6-mer frequency, TF over GST control)	1.33 fold enrichment (6-mer frequency, TF over GST control)	1.23 fold enrichment (6-mer frequency, TF over GST control)	1.44 fold enrichment (6-mer frequency, TF over GST control)	1.48 fold enrichment (6-mer frequency, TF over GST control)
CAGGAT	1.27 fold enrichment (6-mer frequency, TF over GST control)	1.19 fold enrichment (6-mer frequency, TF over GST control)	1.08 fold enrichment (6-mer frequency, TF over GST control)	1.04 fold enrichment (6-mer frequency, TF over GST control)	1.11 fold enrichment (6-mer frequency, TF over GST control)	1.23 fold enrichment (6-mer frequency, TF over GST control)	1.15 fold enrichment (6-mer frequency, TF over GST control)	1.12 fold enrichment (6-mer frequency, TF over GST control)	1.35 fold enrichment (6-mer frequency, TF over GST control)	1.34 fold enrichment (6-mer frequency, TF over GST control)	1.15 fold enrichment (6-mer frequency, TF over GST control)	1.3 fold enrichment (6-mer frequency, TF over GST control)	1.19 fold enrichment (6-mer frequency, TF over GST control)	2.03 fold enrichment (6-mer frequency, TF over GST control)	1.09 fold enrichment (6-mer frequency, TF over GST control)	1.28 fold enrichment (6-mer frequency, TF over GST control)	1.22 fold enrichment (6-mer frequency, TF over GST control)	1.19 fold enrichment (6-mer frequency, TF over GST control)

From article PMC7862700, “An all-to-all approach to the identification of sequence-specific readers for epigenetic DNA modifications on cytosine”
